Measured values published in PubChem BioAssay AID1159580 (chemical genetic matrix, 2015).
The campaign covered roughly 5,500 compounds. About 2,000 (36%) were called active. Not shown: some 18% with an inconclusive outcome. Cut-off read from the data, not from the text of the source: active = normalized growth mostly below about 0.91 (no sharp cut-off); inconclusive = no clear call, values can overlap the other calls; inactive = mostly above about 0.92. Some of the results follow.

Experiment: chemical genetic growth profiling, strain panel (AID 1159580);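 note: tested at 20 µM; growth read once vehicle control cultures reached saturation at 30 °C; 1 = growth at the plate median or of vehicle wells; lower values mean less growth of the strain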
Conditions: growth OD

Measured: normalized growth

CC(N)CCCC(C)(C)O (centres undefined)
inactive: S. cerevisiae deletion strains, locus YJR066W, strain TOR1, active compounds read low 1.01 | S. cerevisiae deletion strains, locus YKL009W, strain mrt4, active compounds read low 0.985 | S. cerevisiae deletion strains, locus YKL068W, active compounds read low 0.995 | S. cerevisiae deletion strains, locus YKL085W, strain MDH1 (second series), active compounds read low 0.995 | S. cerevisiae deletion strains, locus YKL085W, strain MDH1, active compounds read low 0.995 | S. cerevisiae deletion strains, locus YKL160W, strain elf1, active compounds read low 0.991 | S. cerevisiae deletion strains, locus YKL190W, strain CNB1, active compounds read low 0.995 | S. cerevisiae deletion strains, locus YKR001C, strain vps1, active compounds read low 0.99 | S. cerevisiae deletion strains, locus YKR026C, strain gcn3, active compounds read low 0.956 | S. cerevisiae deletion strains, locus YKR091W, strain srl3, active compounds read low 0.977 | S. cerevisiae deletion strains, locus YLL001W, strain dnm1, active compounds read low 0.974 | S. cerevisiae deletion strains, locus YLL026W, active compounds read low 0.979 | S. cerevisiae deletion strains, locus YLL041C, strain sdh2, active compounds read low 0.968 | S. cerevisiae deletion strains, locus YLR027C, strain aat2, active compounds read low 0.99 | S. cerevisiae deletion strains, locus YLR039C, strain RIC1, active compounds read low 1.01 | S. cerevisiae deletion strains, locus YLR058C, strain SHM2, active compounds read low 1.01 | S. cerevisiae deletion strains, locus YLR102C, strain apc9, active compounds read low 1.01 | S. cerevisiae deletion strains, locus YLR113W, strain HOG1, active compounds read low 0.988 | S. cerevisiae deletion strains, locus YLR221C, strain rsa3, active compounds read low 0.982 | S. cerevisiae deletion strains, locus YLR258W, strain gsy2, active compounds read low 0.982 | S. cerevisiae deletion strains, locus YLR262C, strain YPT6 (second series), active compounds read low 0.995 | S. cerevisiae deletion strains, locus YLR262C, strain YPT6, active compounds read low 1.03 | S. cerevisiae deletion strains, locus YLR268W, strain sec22, active compounds read low 0.999 | S. cerevisiae deletion strains, locus YLR320W, strain mms22, active compounds read low 1.01 | S. cerevisiae deletion strains, locus YLR330W, strain CHS5, active compounds read low 1.01 | S. cerevisiae deletion strains, locus YLR342W, strain FKS1 (second series), active compounds read low 1.04 | S. cerevisiae deletion strains, locus YLR342W, strain FKS1, active compounds read low 0.982 | S. cerevisiae deletion strains, locus YLR357W, strain rsc2, active compounds read low 0.981 | S. cerevisiae deletion strains, locus YLR370C, strain arc18, active compounds read low 0.988 | S. cerevisiae deletion strains, locus YLR371W, strain rom2, active compounds read low 0.991 | S. cerevisiae deletion strains, locus YLR384C, strain iki3, active compounds read low 0.985 | S. cerevisiae deletion strains, locus YLR418C, strain cdc73, active compounds read low 1.05 | S. cerevisiae deletion strains, locus YML016C, strain PPZ1, active compounds read low 1 | S. cerevisiae deletion strains, locus YML032C, strain rad52, active compounds read low 0.986 | S. cerevisiae deletion strains, locus YML120C, strain ndi1, active compounds read low 0.981 | S. cerevisiae deletion strains, locus YML124C, strain tub3, active compounds read low 1.01 | S. cerevisiae deletion strains, locus YMR058W, strain fet3, active compounds read low 0.974 | S. cerevisiae deletion strains, locus YMR078C, strain ctf18, active compounds read low 1.01 | S. cerevisiae deletion strains, locus YMR125W, strain sto1, active compounds read low 0.957 | S. cerevisiae deletion strains, locus YMR129W, active compounds read low 0.978 | S. cerevisiae deletion strains, locus YMR205C, strain PFK2, active compounds read low 1.01 | S. cerevisiae deletion strains, locus YMR223W, strain ubp8, active compounds read low 1.02 | S. cerevisiae deletion strains, locus YMR231W, strain pep5, active compounds read low 0.983 | S. cerevisiae deletion strains, locus YMR263W, strain SAP30, active compounds read low 0.984 | S. cerevisiae deletion strains, locus YMR307W, strain GAS1, active compounds read low 1.06 | S. cerevisiae deletion strains, locus YNL067W, strain RPL9B, active compounds read low 0.973 | S. cerevisiae deletion strains, locus YNL071W, strain lat1, active compounds read low 0.987 | S. cerevisiae deletion strains, locus YNL183C, strain NPR1, active compounds read low 1.03 | S. cerevisiae deletion strains, locus YNL209W, strain ssb2, active compounds read low 0.976 | S. cerevisiae deletion strains, locus YNL233W, strain BNI4, active compounds read low 0.97 | S. cerevisiae deletion strains, locus YNL248C, strain rpa49, active compounds read low 0.965 | S. cerevisiae deletion strains, locus YNL250W, strain rad50, active compounds read low 0.996 | S. cerevisiae deletion strains, locus YNL271C, strain bni1, active compounds read low 1.01 | S. cerevisiae deletion strains, locus YNL298W, strain CLA4, active compounds read low 0.999 | S. cerevisiae deletion strains, locus YNL307C, strain MCK1, active compounds read low 1.01 | S. cerevisiae deletion strains, locus YNL322C, strain KRE1 (second series), active compounds read low 0.972 | S. cerevisiae deletion strains, locus YNR049C, strain mso1, active compounds read low 0.965 | S. cerevisiae deletion strains, locus YNR052C, strain pop2, active compounds read low 1 | S. cerevisiae deletion strains, locus YOL006C, strain TOP1, active compounds read low 0.947 | S. cerevisiae deletion strains, locus YOL012C, strain htz1 0.693 | S. cerevisiae deletion strains, locus YOL147C, strain pex11, active compounds read low 1 | S. cerevisiae deletion strains, locus YOR001W, strain rrp6, active compounds read low 0.961 | S. cerevisiae deletion strains, locus YOR061W, strain CKA2, active compounds read low 1 | S. cerevisiae deletion strains, locus YOR069W, strain VPS5, active compounds read low 1.01 | S. cerevisiae deletion strains, locus YOR070C, strain gyp1, active compounds read low 0.992 | S. cerevisiae deletion strains, locus YOR080W, strain dia2, active compounds read low 0.98 | S. cerevisiae deletion strains, locus YOR083W, strain WHI5, active compounds read low 0.979 | S. cerevisiae deletion strains, locus YOR106W, strain vam3, active compounds read low 0.978 | S. cerevisiae deletion strains, locus YOR136W, strain idh2, active compounds read low 0.991 | S. cerevisiae deletion strains, locus YOR144C, strain elg1, active compounds read low 0.995 | S. cerevisiae deletion strains, locus YOR184W, strain ser1, active compounds read low 0.999 | S. cerevisiae deletion strains, locus YOR231W, strain MKK1, active compounds read low 1.03 | S. cerevisiae deletion strains, locus YOR265W, strain rbl2, active compounds read low 0.982 | S. cerevisiae deletion strains, locus YOR270C, strain vph1, active compounds read low 0.989 | S. cerevisiae deletion strains, locus YOR290C, strain snf2, active compounds read low 0.94 | S. cerevisiae deletion strains, locus YOR316C, strain cot1, active compounds read low 1 | S. cerevisiae deletion strains, locus YPL051W, strain arl3, active compounds read low 0.979 | S. cerevisiae deletion strains, locus YPL055C, strain LGE1, active compounds read low 0.915 | S. cerevisiae deletion strains, locus YPL078C, strain atp4, active compounds read low 0.975 | S. cerevisiae deletion strains, locus YPL106C, strain sse1, active compounds read low 0.951 | S. cerevisiae deletion strains, locus YPL240C, strain hsp82, active compounds read low 0.966 | S. cerevisiae deletion strains, locus YPL241C, strain CIN2, active compounds read low 1 | S. cerevisiae deletion strains, locus YPL256C, strain CLN2, active compounds read low 1.1 | S. cerevisiae deletion strains, locus YPR119W, strain clb2, active compounds read low 0.997 | S. cerevisiae deletion strains, locus YPR141C, strain kar3, active compounds read low 1 | S. cerevisiae deletion strains, locus YPR163C, strain tif3, active compounds read low 1 | S. cerevisiae deletion strains, locus YPR167C, strain met16, active compounds read low 1.01 | S. cerevisiae deletion strains, strain wtn01, active compounds read low 1 | S. cerevisiae strains, strain wild type, active compounds read low 1
